Results: PubChem BioAssay (NCI)
This is part of a sample that, as a whole, favours compounds with a hit. Of some 83,000 tested, about 20% had one in any assay.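 Single-concentration screen, 48 h exposure, 96-well plates. Endpoint: percent growth. Below 10 = active.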 Unmarked numbers belong to inactive results. The source made the active and inactive calls.

Key:
Experiment in all cases: NCI-60 one-dose screen, 48 h (100 = growth as untreated, 0 = no growth, -100 = all killed)
A549/ATCC NSCLC = conditions: 10 µM unless noted
COLO 205 colon = conditions: 10 µM
MDA-MB-231 breast = conditions: 10 µM unless noted
RXF 393 renal = conditions: 10 µM unless noted
UACC-257 melanoma = conditions: 10 µM unless noted
HT29 colon = conditions: 10 µM unless noted
SNB-19 CNS = conditions: 10 µM unless noted
SK-MEL-5 melanoma = conditions: 10 µM unless noted
SN12C renal = conditions: 10 µM unless noted
UO-31 renal = conditions: 10 µM unless noted
A498 renal = conditions: 10 µM unless noted
OVCAR-8 ovarian = conditions: 10 µM unless noted
OVCAR-5 ovarian = conditions: 10 µM unless noted
SK-OV-3 ovarian = conditions: 10 µM unless noted
HS 578T breast = conditions: 10 µM unless noted
T-47D breast = conditions: 10 µM unless noted
MDA-MB-435 melanoma = conditions: 10 µM unless noted
HCT-116 colon = conditions: 10 µM unless noted
HCC-2998 colon = conditions: 10 µM unless noted
SF-295 CNS = conditions: 10 µM unless noted

Compound	growth (A549/ATCC NSCLC)	growth (COLO 205 colon)	growth (MDA-MB-231 breast)	growth (RXF 393 renal)	growth (UACC-257 melanoma)	growth (HT29 colon)	growth (SNB-19 CNS)	growth (SK-MEL-5 melanoma)	growth (SN12C renal)	growth (UO-31 renal)	growth (A498 renal)	growth (OVCAR-8 ovarian)	growth (OVCAR-5 ovarian)	growth (SK-OV-3 ovarian)	growth (HS 578T breast)	growth (T-47D breast)	growth (MDA-MB-435 melanoma)	growth (HCT-116 colon)	growth (HCC-2998 colon)	growth (SF-295 CNS)
CCCCOC(=O)c1ccccc1C(=O)O.CCCCOC(=O)c1ccccc1C(=O)O.[Cu+2]	103%	101%	124%	116%	110%	107%	131%	98%	113%	96.5%	105%	108%	126%	93.4%	97.3%	104%	105%	102%	104%	–
CC1(CF)NC(=O)NC1=O (stereo unspecified)	113%	114%	99.1%	121%	97.2%	–	97.9%	114%	94.3%	–	105%	102%	–	109%	108%	–	107%	103%	102%	118%
CCOP(=O)(OCC)Oc1ccc(Sc2ccc(OP(=O)(OCC)OCC)cc2)cc1	97.5%	110%	119%	106%	93.1%	108%	100%	100%	101%	75%	85.2%	99.8%	105%	103%	109%	97.9%	96.8%	100%	102%	97.5%
CC1([N+](=O)[O-])COP(=O)(Nc2ccc(F)cc2)OC1 (stereo unspecified)	98.5%	107%	118%	100%	101%	96.5%	107%	98.2%	111%	73.9%	–	101%	106%	101%	103%	82.9%	110%	99.4%	99.5%	106%
COc1cc(NCCCCCN=C(N)N)c2ncccc2c1	90.7%	54.9%	50.8%	–	79.7%	62.9%	–	–	7.58% (active)	83.9%	89.6%	32.6%	97.3%	94.9%	–	11.8%	104%	6.08% (active)	55.9%	61.1%
NC(=O)C(Cl)Cl	–	113%	111%	–	94.8%	116%	99.2%	–	104%	94.6%	106%	99.9%	101%	109%	117%	103%	103%	107%	120%	98.3%
O=C(CCc1ccco1)NC1CCN(CC2(c3ccc(Cl)cc3)CCC2)CC1	8.74% (active)	-30% (active)	-6.18% (active)	28.4%	-4.36% (active)	10.5%	15%	-9.97% (active)	5.58% (active)	10.7%	-15% (active)	12.2%	53.2%	13.8%	28.7%	15.4%	4.28% (active)	7.86% (active)	11.4%	-46.5% (active)
CC(=O)O[C@H]1CCC2(C)C(=CCC3C2CCC2(C)/C(=N/OC(=O)c4ccc(N(CCCl)CCCl)cc4)CCC32)C1 (stereo partly specified)	2.05% (active)	69.7%	40.5%	44.1%	97.2%	32.6%	37.7%	73.2%	47.3%	-11.9% (active)	57%	56.4%	81.7%	102%	27%	17.7%	47.1%	9.02% (active)	80.3%	63.5%
Cn1cnnc1[S-].[Au+].c1ccc([PH+](c2ccccc2)c2ccccc2)cc1	78.8%	-10% (active)	30.3%	-78.6% (active)	22.9%	39.8%	11.4%	-9.96% (active)	15.9%	48.5%	64.7%	20.3%	91.9%	–	49.2%	-16.6% (active)	11.1%	3.71% (active)	48.3%	78.8%
C[C@]12C[C@H](O)[C@H]3[C@@H](CCC4=CC(=O)CC[C@@]43C)[C@@H]1CC[C@@H]2O	–	99.8%	103%	109%	–	–	104%	100%	101%	77.7%	116%	114%	105%	105%	105%	105%	101%	101%	95.3%	85.6%
CC[C@]12C=CCN3CC[C@@]4(c5ccc(OC)cc5N(C)[C@H]4[C@@](O)(C(=O)OC)[C@@H]1OC(=O)CCCN1CCN(CCCC(=O)O[C@@H]4[C@]5(CC)C=CCN6CC[C@@]7(c8ccc(OC)cc8N(C)[C@H]7[C@@]4(O)C(=O)OC)[C@@H]65)CC1)[C@@H]32	-81.4% (active)	-79% (active)	-89.6% (active)	-88.5% (active)	-87.6% (active)	-81.3% (active)	-93.9% (active)	-95.9% (active)	-81.4% (active)	-88.8% (active)	-58.2% (active)	-71.1% (active)	-87.8% (active)	-88.7% (active)	-61.7% (active)	-68.3% (active)	-89.3% (active)	-84% (active)	-86.6% (active)	-85.9% (active)
CCC(C)(C)O	108%	110%	97.4%	111%	119%	109%	104%	101%	98.8%	93.8%	83.1%	108%	90.1%	118%	105%	107%	92.3%	111%	112%	87.7%
CCC[CH2][Sn]([CH2]CCC)([CH2]CCC)[O]C(=O)c1ccc(Cl)cc1Cl	-79.9% (active)	-68.8% (active)	-88.2% (active)	-88.5% (active)	-94.8% (active)	-64.7% (active)	-86.3% (active)	-96.1% (active)	-83.9% (active)	-86.9% (active)	-85.3% (active)	-63.6% (active)	-95.1% (active)	-96% (active)	-38.3% (active)	-58.3% (active)	-85.4% (active)	-87.6% (active)	-90.9% (active)	-89.9% (active)
CC(C)OC(=S)[S-].[Au+].c1ccc([PH+](c2ccccc2)c2ccccc2)cc1	84.5%	–	-14.3% (active)	-77.1% (active)	28.1%	55.7%	–	30.2%	16.7%	21.9%	–	27.2%	73.9%	–	15.6%	–	30.3%	13.9%	50.8%	91.1%
COc1ccc(CN2CCN(Cc3ccccc3)CC2)c(O)c1	97.4%	95.5%	104%	105%	105%	87.7%	104%	87.9%	91.2%	68.7%	95.5%	98.2%	101%	95.7%	102%	84.7%	103%	83.4%	89.4%	99.8%
CC[C@@]1(C2O[C@@H](C3O[C@@](O)(CC)[C@H](C)C[C@@H]3C)C[C@@H]2C)CC[C@H]([C@]2(C)CCC3(C[C@H](O)[C@@H](C)[C@@H]([C@H](C)[C@@H](OC)[C@H](C)C(=O)O)O3)O2)O1 (stereo partly specified)	17.6%	–	–	–	20.7%	–	–	–	31%	–	42.7%	31%	43.9%	23%	–	30.2%	–	–	–	–
C/C(=N/OC(=O)N(C)C)c1ccc(Cl)cc1Cl	97.3%	110%	116%	112%	101%	105%	103%	103%	96.8%	80.8%	90.9%	106%	106%	94.6%	107%	96.7%	96%	99.1%	102%	98.6%
